Pf growth 96h: P. falciparum growth inhibition at 96 hour, primary screen for plastid delayed-death inhibitors; P. falciparum luciferase reporter growth, 96 h; Potency, µM (top dose mostly 28.7 µM), without a hit: top-dose activity change, negative = inhibition, most hits filed as inhibitors; 320,000 tested, 6.9% active; AID 504834; note: potency is the fitted concentration of half-maximal effect; % is set by controls: 0 for no effect and ±100 for the full control effect
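P. falciparum expressing integrated firefly luciferase, in erythrocytes at 2% hematocrit, 0.05% parasitemia, incubated with compounds 96 h at 37 C, 5% CO2. Growth inhibition read as loss of luminescence; two-generation exposure targets delayed-death apicoplast inhibitors.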
NS1 inh: inhibitors of influenza NS1 protein function. 270,000 tested, 0.4% active. AID 2326. Potency, µM (highest dose often 46.1 µM), inactives show top-dose activity, positive = more growth; calls by dose curve; note: potency is the fitted concentration of half-maximal effect; actives are rising curves; nearly all actives have a fitted effect of over 50% in size
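Recovery from NS1-induced slow growth read by OD600 in budding yeast switched to galactose assay medium (pH 6.0, -URA) at 1:100 dilution. Compound 23 nl per well; the matching strain lacking NS1 serves as control.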
Sm TGR inh: S. mansoni TGR enzyme inhibition | Potency, µM (series often up to 114 µM), inactives show at the top dose activity change, negative = inhibition, usual class: inhibitors | 360,000 tested, 3% active | purified TGR, DTNB reduction, TNB absorbance 405 nm | Q962Y6; note: potency is the fitted concentration of half-maximal effect; % is set by controls: 0 for no effect and ±100 for the full control effect; nearly all actives have a fitted effect of over 60% in size
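TGR 20 nM + NADPH 100 uM (dispensed conc.), cpd preinc 15 min RT; start with NADPH (500 uM addition) then DTNB (15 mM addition). Kinetic TNB absorbance, 405 nm filter. Four-parameter Hill fit across titration.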
CHX counter: counter-screen hit for Shiga toxin inhibitors, cycloheximide; AID 2314; cell reporter, cycloheximide protein synthesis inhibition counterscreen; max response, %; 300,000 tested, 12% active; in the data active = max response mostly above about 13%, no sharp cut-off; inactive = mostly below about 14%; note: read at 38.3 µM for the half of the compounds with a filed dose; 0% is about no effect
Shiga inhibitor: inhibitors of Shiga toxin in Vero cells; Vero cells, Shiga toxin protein synthesis inhibition reporter; inhibition, % at 38.7 µM; 290,000 tested, 9.2% active; AID 2315; in the data active = inhibition mostly above about 28%, no sharp cut-off; inactive = mostly below about 43%; note: 0% is about no effect
Pf growth 48h: P. falciparum growth inhibition at 48 hours (one generation). 310,000 tested, 5.9% active. Potency, µM (highest dose often 28.7 µM), for inactives: top-dose activity change, negative = inhibition, usual class: inhibitors. AID 504832. P. falciparum luciferase growth in erythrocytes, 48 h; note: potency is the fitted concentration of half-maximal effect; % is set by controls: 0 for no effect and ±100 for the full control effect
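Luminescence readout; reporter = integrated firefly luciferase in P. falciparum. RBC culture at 2% hematocrit, 0.1% parasitemia final, 37 C/5% CO2; decreased signal taken as growth inhibition.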
* marks the source's active call; other numbers are inactive results; ? = inconclusive; nt = not tested or not shown. The list is not random: actives were taken first. Their share in the collection is about 21%. Unless noted, calls come from the whole dose curve; as a rule, active = well fitted curve in the direction sought with a large enough effect; inconclusive = small, poorly fitted or top-dose-only effect, or another doubt; inactive = no such curve, though single readings can be large; an effect the other way counts as inactive or inconclusive.

SMILES | Pf growth 96h | NS1 inh | Sm TGR inh | CHX counter | Shiga inhibitor | Pf growth 48h
COc1ccc(-c2ccc(SCC(=O)Nc3cc(C)on3)nn2)cc1OC | 104% | -37% | -13% | 22* | 100* | 35%
COc1ccc(NC(=O)c2ccc3[nH]c(C)c(C)c3c2)cc1 | 32% | -7% | 14% | 39* | 48* | 17%
CCOC(=O)COc1nc(OC)nc(N2CCOCC2)n1 | 2.6µM* | 4% | -11% | -1 | 1 | -8%
Cc1occc1C(=O)N/N=C/C1=C(N2CCOCC2)C(=C\c2ccc(Cl)cc2)/CC1 | 60% | 14% | -8% | 24* | 13 | 19%
CCn1cc(CN2CCCC(C(=O)Nc3cccc(-n4cccn4)c3)C2)c(C)n1 (stereo not drawn) | 10µM* | -6% | 1% | 16 | -6 | -29%
Cc1ccc(/C([O-])=C(/C(=S)NCc2ccco2)[n+]2ccccc2)cc1 | ? | 4% | ? | -1 | -12 | nt
Cc1ccc(SCC(=O)NC(=O)NCc2ccccc2)c(C)c1 | 6% | -8% | -2% | -3 | -9 | 14%
Cc1cccc(/C=N\Nc2cn[nH]c(=O)c2Cl)c1 | 25% | -6% | 3% | 16* | 36* | 1%
COCCCNC(=O)CCc1nnc2ccc(N3CCC(C)CC3)nn12 | 61% | -4% | 0% | 2 | -3 | -25%
CN(C)C(=O)Nc1cnc2ccccc2c1 | 8% | 2% | -4% | -2 | 9 | 13%
O=C(CCN1C(=O)/C(=C/c2ccccc2Cl)SC1=S)NC1CCS(=O)(=O)C1 (stereo not drawn) | ? | 2% | 1% | -1 | -7 | 4%
CCc1cccc(NC(=O)Cn2c3[n+](c4ccc(C(F)(F)F)cc42)CCCCC3)c1 | 1µM* | 8% | -7% | -3 | -5 | 4.7µM*
COc1ccc(CC2C(=O)NC(=O)NC2=O)c(OC)c1 | nt | ? | 50µM* | -1 | -1 | -11%
COc1ccc(C(=O)NCC(=O)OCC(=O)Nc2ccc(C)c(S(=O)(=O)N(C)C)c2)cc1OC | -13% | -10% | ? | -3 | -2 | -13%
COc1ccc(C)cc1NC(=O)CN1C(=O)COc2ccc(C)cc21 | 5.2µM* | 6% | -6% | -2 | -9 | -10%
O=C(N/N=C/c1c(Cl)cccc1Cl)c1n[nH]c2c1CCCC2 | -7% | ? | -6% | 94* | 132* | 108%
Nc1ccc(C(=O)OCCCc2nc3cc4ccccc4cc3[nH]2)cc1 | ? | 4% | 5% | 16 | 26 | ?
Cc1nnc(NC(=O)C2CCN(S(=O)(=O)c3cc([N+](=O)[O-])ccc3Cl)CC2)o1 | 8% | nt | 35µM* | nt | nt | -21%
NS(=O)(=O)c1cccc(NC(=O)COC(=O)CN2C(=O)C3CC=CCC3C2=O)c1 (stereo not drawn) | 29% | nt | 5% | -2 | -12 | 36%
O=C1c2cccc(OCC(=O)N3CCCc4ccccc43)c2CCN1Cc1ccc(Br)cc1 | ? | 2% | -25% | 12 | -5 | ?
Cc1nc2nc(NC(=O)C(C)(C)C)[nH]n2c(=O)c1Cc1ccccc1 | nt | nt | 6% | nt | nt | nt
CSc1cccc(NC(=O)COC(=O)C2CCN(S(=O)(=O)c3ccccc3)CC2)c1 | -2% | nt | 6% | nt | nt | 4%
Cc1ccc(S(=O)(=O)N2CCN(c3ncnc4sccc34)CC2)cc1 | ? | -51% | -2% | -3 | -8 | ?
Cc1ccc(CCNC(=O)CS(=O)Cc2nc(-c3cccc(C)c3)oc2C)cc1 (stereo not drawn) | ? | -27% | ? | -3 | -19 | nt
Cc1ccc(-c2noc(CN(C(=O)COc3cc(C)cc(C)c3C)C(C)C)n2)cc1 | nt | nt | 15% | nt | nt | nt
COc1c(Cl)cc(Cl)cc1C(=O)n1nc(C)cc1C | 298% | 6% | -5% | -4 | 9 | -17%
COc1cc(C)ccc1S(=O)(=O)N1CCCCCC1 | 23% | -8% | 5% | -1 | -13 | -9%
Cc1cccc(NC(=O)c2cnccn2)c1 | -27% | -10% | ? | 17* | nt | 30%

Screens deposited in PubChem by National Center for Advancing Translational Sciences (NCATS).
